# Compound activity as filed in PubChem BioAssay.
# ELG1 genotox: genotoxicity induction in ELG1-luciferase HEK293T cells. HEK293T ELG1-luciferase reporter, luminescence, 16 h. Potency, µM (top dose mostly 46 µM), for inactives: at the top dose activity change, positive = activation, actives largely listed as activators. 330,000 compounds, 1.3% hits; also: % of control where 0% means no effect; nearly all actives have a fitted effect of over 60% in size
#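 16 hr compound incubation (37 °C, 5% CO2) of HEK293T cells carrying luciferase-tagged ELG1; luciferase then measured by ONE-Glo luminescence after 30 min at RT.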
# FLuc modulator: inhibits or activates purified firefly luciferase, miR-21 counter-screen | purified FLuc, Km substrates, luminescence inhibition | Potency, µM (highest dose often 57.5 µM), for the others: top-dose activity change, negative = inhibition, hits mostly inhibitors | 360,000 compounds, 6.9% hits | AID 588342;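 also: plate controls were vehicle for no effect and reference inhibitor for full effect; nearly all actives have a fitted effect of over 55% in size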
# Target sequence (P08659 whole entry, looked up): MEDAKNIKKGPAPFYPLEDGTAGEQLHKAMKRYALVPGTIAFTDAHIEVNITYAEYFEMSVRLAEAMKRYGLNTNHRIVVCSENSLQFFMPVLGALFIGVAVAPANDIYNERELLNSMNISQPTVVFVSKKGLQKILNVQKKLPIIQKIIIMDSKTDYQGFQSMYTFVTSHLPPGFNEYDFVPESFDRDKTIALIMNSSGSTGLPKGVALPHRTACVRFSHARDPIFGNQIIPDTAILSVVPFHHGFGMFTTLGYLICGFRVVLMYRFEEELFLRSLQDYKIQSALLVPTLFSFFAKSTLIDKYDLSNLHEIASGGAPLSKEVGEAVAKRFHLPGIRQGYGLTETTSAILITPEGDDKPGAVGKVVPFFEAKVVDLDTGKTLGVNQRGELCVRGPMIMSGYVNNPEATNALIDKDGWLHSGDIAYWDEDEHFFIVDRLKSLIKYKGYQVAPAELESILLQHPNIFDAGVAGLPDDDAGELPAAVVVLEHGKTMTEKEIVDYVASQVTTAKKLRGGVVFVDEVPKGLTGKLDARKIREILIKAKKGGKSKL
#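 Biochemical qHTS of compounds, final roughly 60 µM downward over six points, against 10 nM purified firefly luciferase using Km concentrations of substrates (10 uM D-luciferin, 10 uM ATP) in Tris acetate pH 7.5 buffer; luminescence output.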
# Rab9 prom act: activators of Rab9 promoter; Potency, µM (titrated, usually from 9.22 µM), without a hit: top-dose activation, negative = inhibition, usual class: activators; AID 485297; 320,000 compounds, 2.8% hits; Huh7 Rab9 promoter-luciferase reporter, luminescence, 24 h; also: % of control where 0% means no effect; nearly all actives have a fitted effect of over 60% in size
#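 Huh7 cells stably carrying a Rab9 promoter-luciferase reporter, 1500 cells per well in OP-MEM I with 10% FBS, treated with compound 24 hours at 37C. Luciferase activity read by luminescence after 10 minutes with Amplite reagent.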
# ELG1 DNA repair: blocks ELG1-dependent DNA repair in HEK293T cells. HEK293T ELG1-luciferase reporter, luminescence, 16 h; DNA damage induced by 5-fluorouridine. 330,000 compounds, 2.3% hits. Potency, µM (highest dose often 46.1 µM), for inactives: at the top dose activity change, negative = inhibition, usual class: inhibitors; also: % is scaled to controls: 0 for no effect and ±100 for the full control effect; nearly all actives have a fitted effect of over 55% in size
#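 Step one: seed 2,000 cells per well. Step two: pin-transfer compound or DMSO alongside 5-fluorouridine. Step three: incubate 16 hr, 37 °C, 5% CO2. Step four: add ONE-Glo, wait 30 min, read luminescence.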
# NPC1 prom act: activates the NPC1 promoter; Huh7 NPC1 promoter luciferase reporter, 24 h; Potency, µM (top dose mostly 9.22 µM), for the others: at the top dose activation, hits mostly activators; 320,000 compounds, 2.4% hits; also: % of control where 0% means no effect; nearly all actives have a fitted effect of over 60% in size
#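 Cells: Huh7 expressing luciferase under the NPC1 promoter, 1500/well. Seeded 2 h, compound added, incubated 24 h at 37 °C. Luciferase reagent, 10 min ambient, then luminescence.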
# SMN2 splice enh: increases expression of the SMN2 splice variant | HEK293 SMN2-luciferase splicing reporter, luminescence, 30-36 h | Potency, µM (series often up to 46.1 µM), without a hit: at the highest dose activity change, positive = activation, most hits filed as activators | 210,000 compounds, 2.8% hits; also: % of control where 0% means no effect; nearly all actives have a fitted effect of over 55% in size
#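 HEK293 cells carry an SMN2 […]–luciferase reporter in which exon 7 inclusion puts luciferase in frame. Cells were plated 10-12 h before compound addition, then incubated 30-36 h at 37C. ONE-Glo luminescence was read; sodium butyrate at 4.5 mM final served as control.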
# Starred values were filed as active, the others as inactive; u = inconclusive; x = no result shown; [ ] = another dose, or the depositor's remark. Compounds with a hit are over-represented: about 9.3% of the library has one in this group of screens. Calls follow the shape of the dose curve; as a rule, active = well fitted curve in the direction sought with a large enough effect; inconclusive = small, poorly fitted or top-dose-only effect, or another doubt; inactive = no such curve, though single readings can be large; an effect the other way counts as inactive or inconclusive. Potency is read from the fitted curve at half-maximal effect.
SMILES,ELG1 genotox,FLuc modulator,Rab9 prom act,ELG1 DNA repair,NPC1 prom act,SMN2 splice enh
CC(=O)/C(N=Nc1ccc2c(c1)OCO2)=C(\C)O,u,21µM*,3.5µM*,u,2.8µM*,14µM*
CCC(C)c1ccc(O)c(NC(=O)c2ncn[nH]2)c1 (stereo unspecified),0%,u,1%,-3%,5%,-14%
NC(=O)N/N=C/c1cn(-c2ccccc2)nc1-c1ccccc1,u,6.7µM*,17%,u,19%,u
COc1ccc2nc(NC(=O)c3cc(S(=O)(=O)N4CCOCC4)ccc3C)sc2c1,-4%,11µM*,1%,u,2%,-49%
Cc1cccc2cc(CN(CCN3CCCC3)C(=O)NC3CCCCC3)c(=O)[nH]c12,2%,1%,-8%,-18%,1%,0%
O=C(CCl)Nc1ccccc1C(=O)Nc1ccc2c(c1)OCO2,13%,-4%,0.4µM*,u,0.71µM*,x
CN1CCc2c(c3ccccc3n2Cc2ccccc2)C1,-6%,4%,-1%,-2%,-2%,24%
N=c1ccn(Cc2ccc(Cl)cc2Cl)cc1,-21%,3%,-36%,8.2µM*,-32%,-31%
CCCOc1cccc(C(=O)NC(=S)Nc2ccccc2)c1,u,8.5µM*,u,u,u,13µM*
Cc1ccccc1NC(=O)CN1C(=O)S/C(=C\c2ccc(-c3cccc(C(=O)O)c3C)o2)C1=O,9%,u,0%[1.84 µM],0%,14%,11µM*
Cc1c(C2OC(=O)C3(CCCCC3)C(=O)C2(C)C)c(=O)n(-c2ccccc2)n1C (stereo unspecified),0%,1%,-4%,-1%,8%,14%
CC(C)c1ccc(NC(=O)C2CC3CCC2C3)cc1 (stereo unspecified),21µM*,11µM*,3.2µM*,u,3.5µM*,x
CC/C(CC(=O)C(F)(F)F)=N\NC(=O)/C(C#N)=C/N(C)C,0%,0%,2%,1%,-17%,x
CC(=O)c1ccc(N2CCN(C(=O)/C=C/c3ccc(S(=O)(=O)NCc4ccco4)cc3)CC2)cc1,-20%,-12%,-20%,7.3µM*,-13%,-51%
CC(C)OC(=O)c1cc(C(=O)c2cc(Br)ccc2O)coc1=N,-2%,u,-10%,14%,-4%,-35%
CCN(CC)C(=O)CSc1nc2ccccc2c(=O)n1CCC(=O)NCc1ccc(F)cc1,-3%,-1%,0%,12µM*,1%,-38%
COc1ccc(/C=C2\SC(=O)N(CCNC(=O)CCS(=O)(=O)c3ccc(C)cc3)C2=O)cc1,u,9.5µM*,2.8µM*,u,u,16µM*
CCC(Sc1nnc(-c2ccc(OC)c(OC)c2)c(-c2ccc(OC)c(OC)c2)n1)C(=O)NC1CCCC1 (stereo unspecified),x,0%,x,x,x,x
COc1ccc2cc(C(=O)NCc3ccco3)c(=Nc3ccc(C(=O)O)cc3)oc2c1,14%,u,7%,u,7%,-34%
NC(=O)c1cc(-c2csc(-c3cccnc3)n2)ccc1O,4%,u,4%,u,24%,x
O=C(Nc1ccccc1F)c1ccc(CSc2ncccn2)cc1,u,u,3.5µM*,u,3.5µM*,u
Cc1cc(N/N=C/c2ccc(F)cc2)nc(NCc2ccccc2)n1,1%,11µM*,1%,0%,15%,x
C=CCc1ccc(OCCOc2cccc3ccc(C)nc23)c(OC)c1,-6%,11µM*,3%,6%,-2%,7%
CCCN1C(=O)c2[nH]nc(-c3ccc(F)cc3)c2C1c1ccc(O)c(OCC)c1 (stereo unspecified),x,1%,x,x,x,13%
O=C(NCCc1ccccc1Cl)c1ccc2c(c1)nc1n2CCCCC1,x,0.54µM*,x,x,x,x
O=C(Nc1ccc(NC(=O)c2ccccn2)cc1)C(=O)Nc1ccc2c(c1)OCCO2,10%,0%,15%,u,11%,u
Cc1cccc(NC(=O)CSc2nnc([C@@H]3CCCN3C(=O)OC(C)(C)C)o2)c1C,-2%,1%,5%,-1%,-1%,-15%
Cc1nn(Cc2c(F)c(F)c(F)c(F)c2F)c(C)c1NC(=O)c1cccc(COc2ccccc2Cl)c1,u,6µM*,0.35µM*,u,0.5µM*,10µM*
Cc1ccc(S(=O)(=O)N(C)c2ccccc2C(=O)Nc2ccc3c(c2)OCCO3)cc1,0%,-15%,1%,u,1%,x
